Measurements from PubChem BioAssay AID1159580 (chemical genetic matrix, 2015).
Values joined by “and” are separate entries in the source; they are usually repeats but may differ in a detail not shown here. Identical values can stand only once. Among all 5,500 compounds or so, about 2,000 (36%) were called active. Roughly 18% stayed inconclusive and do not appear here. Rule as the data show it: active = normalized growth mostly below about 0.91 (no sharp cut-off); inconclusive = no clear call, values can overlap the other calls; inactive = mostly above about 0.92. The list shows a part of the results.

Test: chemical genetic growth profiling, strain panel (AID 1159580);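 also: tested at 20 µM; growth read once vehicle control cultures reached saturation at 30 °C; 1 = growth at the plate median or of vehicle wells; lower values mean less growth of the strain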
Settings: S. cerevisiae deletion strains, growth OD
[1] = locus YDL101C, strain DUN1, stronger effect = lower value
[2] = locus YHR030C, strain SLT2, stronger effect = lower value
[3] = locus YHR079C, strain IRE1, stronger effect = lower value
[4] = locus YJL095W, strain BCK1, stronger effect = lower value
[5] = locus YJR066W, strain TOR1, stronger effect = lower value
[6] = locus YLR113W, strain HOG1, stronger effect = lower value
[7] = locus YNL183C, strain NPR1, stronger effect = lower value
[8] = locus YOR061W, strain CKA2, stronger effect = lower value
[9] = locus YOR231W, strain MKK1, stronger effect = lower value
[10] = locus YPL256C, strain CLN2, stronger effect = lower value

Measured: normalized growth

NC(=NC(=O)c1ccc(Cl)cc1)c1cccs1
inactive: locus YAR019C, strain CDC15, stronger effect = lower value 0.944 | locus YBL105C, strain PKC1, stronger effect = lower value 0.964 | locus YBR135W, strain CKS1, stronger effect = lower value 0.95 | locus YBR136W, strain MEC1, stronger effect = lower value 0.949 | locus YBR160W, strain CDC28, stronger effect = lower value 0.951 | locus YDL017W, strain CDC7, stronger effect = lower value 0.964 | locus YDL028C, strain MPS1, stronger effect = lower value 0.933 | [1] 0.969 | locus YDL108W, strain KIN28, stronger effect = lower value 0.946 | locus YDL132W, strain cdc53, stronger effect = lower value 0.951 | locus YDL214C, strain PRR2, stronger effect = lower value 0.8 | locus YDR052C, strain DBF4, stronger effect = lower value 0.96 | locus YDR054C, strain cdc34, stronger effect = lower value 0.951 | locus YDR226W, strain ADK1, stronger effect = lower value 0.951 | locus YDR477W, strain SNF1, stronger effect = lower value 0.828 | locus YER123W, strain YCK3, stronger effect = lower value 0.81 | locus YER133W, strain GLC7, stronger effect = lower value 0.775 | locus YFL009W, strain cdc4, stronger effect = lower value 0.954 | locus YFL029C, strain CAK1, stronger effect = lower value 0.949 | locus YFR003C, strain YPI1, stronger effect = lower value 0.959 | locus YFR019W, strain FAB1, stronger effect = lower value 0.938 | locus YFR028C, strain CDC14, stronger effect = lower value 0.948 | locus YGR040W, strain KSS1, stronger effect = lower value 0.833 | locus YGR052W, strain FMP48, stronger effect = lower value 0.794 | locus YGR092W, strain DBF2, stronger effect = lower value 0.533 | [2] 0.902 | [3] 0.698 | locus YHR082C, strain KSP1, stronger effect = lower value 0.934 | locus YHR205W, strain SCH9, stronger effect = lower value 0.798 | locus YIL147C, strain SLN1, stronger effect = lower value 0.956 | [4] 0.795 | locus YJL128C, strain PBS2, stronger effect = lower value 0.921 | locus YJL157C, strain FAR1, stronger effect = lower value 0.833 | locus YJR016C, strain ILV3, stronger effect = lower value 0.957 | locus YJR066W, strain TOR1 (second series), stronger effect = lower value 0.904 | [5] 0.884 | locus YKL048C, strain ELM1, stronger effect = lower value 0.901 | locus YKL067W, strain YNK1, stronger effect = lower value 0.824 | locus YKL101W, strain HSL1, stronger effect = lower value 0.877 | locus YKL193C, strain SDS22, stronger effect = lower value 0.942 | locus YKL203C, strain TOR2, stronger effect = lower value 0.9 | locus YLR133W, strain CKI1, stronger effect = lower value 0.83 | locus YLR403W, strain SFP1, stronger effect = lower value 0.789 | locus YML070W, strain DAK1, stronger effect = lower value 0.774 | locus YMR001C, strain CDC5, stronger effect = lower value 0.948 | locus YMR205C, strain PFK2 (second series), stronger effect = lower value 0.836 | locus YMR277W, strain FCP1, stronger effect = lower value 0.942 | locus YNL006W, strain LST8, stronger effect = lower value 0.97 | locus YNL020C, strain ARK1, stronger effect = lower value 0.821 | locus YNL161W, strain CBK1, stronger effect = lower value 0.95 | [7] 0.721 | locus YNL207W, strain RIO2, stronger effect = lower value 0.949 | locus YNL222W, strain SSU72, stronger effect = lower value 0.957 | locus YNL307C, strain MCK1 (second series), stronger effect = lower value 0.82 | locus YOL078W, strain AVO1, stronger effect = lower value 0.944 | locus YOL136C, strain PFK27, stronger effect = lower value 0.774 | [8] 0.82 | locus YOR119C, strain RIO1, stronger effect = lower value 0.834 | [9] 0.734 | locus YOR329C, strain SCD5, stronger effect = lower value 0.949 | locus YPL031C, strain PHO85, stronger effect = lower value 0.8 | locus YPL153C, strain RAD53, stronger effect = lower value 0.844 | locus YPL204W, strain HRR25, stronger effect = lower value 0.806 | locus YPL209C, strain IPL1, stronger effect = lower value 0.955 | locus YPR025C, strain CCL1, stronger effect = lower value 0.953 | locus YPR106W, strain ISR1, stronger effect = lower value 0.932 | locus YPR111W, strain DBF20, stronger effect = lower value 0.915 | strain NNK1, stronger effect = lower value 0.932 | strain TSCII, stronger effect = lower value 0.939
active: [6] 0.607 | [10] 0.67

O=C(O)CCCCCCCCCCCCC1C=CCC1 (configuration not stated)
inactive: locus YBR229C, strain ROT2, stronger effect = lower value 1.01 | locus YCL029C, strain bik1, stronger effect = lower value 0.939 | locus YDL035C, strain GPR1, stronger effect = lower value 0.87 | [1] 0.958 | locus YDL134C, strain PPH21, stronger effect = lower value 0.93 | locus YDL185W, strain tfp1, stronger effect = lower value 1.01 | locus YDR162C, strain NBP2, stronger effect = lower value 0.911 | locus YDR318W, strain mcm21, stronger effect = lower value 0.946 | locus YDR388W, stronger effect = lower value 0.976 | locus YEL061C, strain CIN8, stronger effect = lower value 0.971 | locus YER110C, stronger effect = lower value 1.01 | locus YER167W, strain BCK2, stronger effect = lower value 1.01 | locus YGL078C, strain dbp3, stronger effect = lower value 0.973 | locus YGR135W, strain pre9, stronger effect = lower value 0.953 | locus YGR252W, strain gcn5, stronger effect = lower value 0.78 | locus YHR079C, strain IRE1 (second series), stronger effect = lower value 0.98 | [3] 0.935 | locus YHR094C, strain hxt1, stronger effect = lower value 1 | locus YHR200W, strain rpn10, stronger effect = lower value 1 | locus YIL125W, strain kgd1, stronger effect = lower value 0.99 | locus YIR030C, strain dcg1, stronger effect = lower value 0.998 | locus YJL134W, strain LCB3, stronger effect = lower value 1.02 | locus YJL168C, strain set2, stronger effect = lower value 0.999 | locus YJL187C, strain SWE1 (second series), stronger effect = lower value 0.867 | locus YJR043C, strain POL32, stronger effect = lower value 0.919 | [5] 0.931 | locus YJR075W, strain HOC1, stronger effect = lower value 0.967 | locus YKL009W, strain mrt4, stronger effect = lower value 0.972 | locus YKL068W, stronger effect = lower value 1.01 | locus YKL085W, strain MDH1 (second series), stronger effect = lower value 1.01 | locus YKL085W, strain MDH1, stronger effect = lower value 1.01 | locus YLR058C, strain SHM2, stronger effect = lower value 0.902 | locus YLR102C, strain apc9, stronger effect = lower value 0.998 | [6] 0.995 | locus YLR342W, strain FKS1 (second series), stronger effect = lower value 0.854 | locus YLR371W, strain rom2, stronger effect = lower value 0.992 | locus YML016C, strain PPZ1, stronger effect = lower value 1.03 | locus YML032C, strain rad52, stronger effect = lower value 0.977 | locus YML124C, strain tub3, stronger effect = lower value 0.998 | locus YMR078C, strain ctf18, stronger effect = lower value 1.01 | locus YMR263W, strain SAP30, stronger effect = lower value 0.915 | locus YMR307W, strain GAS1, stronger effect = lower value 1.13 | locus YNL067W, strain RPL9B, stronger effect = lower value 0.933 | [7] 0.903 | locus YNL250W, strain rad50, stronger effect = lower value 1.02 | locus YNL271C, strain bni1, stronger effect = lower value 0.976 | locus YNL298W, strain CLA4, stronger effect = lower value 0.944 | locus YNR052C, strain pop2, stronger effect = lower value 0.988 | locus YOL006C, strain TOP1, stronger effect = lower value 0.764 | locus YOL012C, strain htz1 0.57 | [8] 0.987 | locus YOR069W, strain VPS5, stronger effect = lower value 0.956 | locus YOR136W, strain idh2, stronger effect = lower value 0.976 | [9] 0.954 | locus YOR316C, strain cot1, stronger effect = lower value 0.999 | [10] 1.04 | locus YPR119W, strain clb2, stronger effect = lower value 0.993 | locus YPR141C, strain kar3, stronger effect = lower value 1.01 | locus YPR163C, strain tif3, stronger effect = lower value 0.921 | locus YPR167C, strain met16, stronger effect = lower value 0.989 | strain wtn01, stronger effect = lower value 0.908
active: locus YBR021W, strain FUR4, stronger effect = lower value 0.186 | locus YDL074C, strain BRE1, stronger effect = lower value 0.653 | locus YDL192W, strain arf1, stronger effect = lower value 0.82 | locus YDR101C, strain arx1, stronger effect = lower value 0.883 | locus YDR502C, strain sam2, stronger effect = lower value 0.917 | locus YER155C, strain BEM2, stronger effect = lower value 0.745 | locus YGL086W, strain mad1, stronger effect = lower value 0.853 | locus YGL248W, strain PDE1, stronger effect = lower value 0.865 | locus YHR129C, strain ARP1, stronger effect = lower value 0.885 | locus YIL066C, strain RNR3, stronger effect = lower value 0.841 | locus YIL073C, strain SPO22, stronger effect = lower value 0.604 | locus YKL190W, strain CNB1, stronger effect = lower value 0.761 | locus YKR001C, strain vps1, stronger effect = lower value 0.337 | locus YLR039C, strain RIC1, stronger effect = lower value 0.422 | locus YLR262C, strain YPT6, stronger effect = lower value 0.476 | locus YLR268W, strain sec22, stronger effect = lower value 0.812 | locus YLR330W, strain CHS5, stronger effect = lower value 0.822 | locus YLR418C, strain cdc73, stronger effect = lower value 0.632 | locus YMR223W, strain ubp8, stronger effect = lower value 0.871 | locus YNL153C, strain GIM3, stronger effect = lower value 0.808 | locus YNL233W, strain BNI4, stronger effect = lower value 0.652 | locus YNL307C, strain MCK1, stronger effect = lower value 0.585 | locus YOL147C, strain pex11, stronger effect = lower value 0.871 | locus YOR144C, strain elg1, stronger effect = lower value 0.901 | locus YOR184W, strain ser1, stronger effect = lower value 0.726
0.542 (active) and 0.952 (inactive): [4]
0.311 (active) and 0.959 (inactive): [2]

O=C(O)CCCO
inactive: [2] 1.05 | [3] 1.05 | [4] 1.01 | [5] 0.976 | [6] 1.02 | [7] 0.983 | [9] 1.02 | [10] 1.01
